In PubChem BioAssay AID1159580 (chemical genetic matrix, 2015):
Several values for one entry are separate records, joined by “and”; a condition that tells them apart may be missing. Identical values can stand only once. Among all 5,500 compounds or so, about 2,000 (36%) were called active. Another 18% or so got no clear call; they are omitted. Cut-off read from the data, not from the text of the source: active = normalized growth mostly below about 0.91 (no sharp cut-off); inconclusive = no clear call, values can overlap the other calls; inactive = mostly above about 0.92. The list shows a part of the results.

Test: chemical genetic growth profiling, strain panel (AID 1159580);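 note: tested at 20 µM; growth read once vehicle control cultures reached saturation at 30 °C; 1 = growth at the plate median or of vehicle wells; lower values mean less growth of the strain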
Conditions: growth OD

Measured: normalized growth

CC[N+](CC)(CC)CCOc1cccc(OCC[N+](CC)(CC)CC)c1OCC[N+](CC)(CC)CC
inactive: S. cerevisiae deletion strains, locus YJR066W, strain TOR1, stronger effect = lower value 0.953 | S. cerevisiae deletion strains, locus YKL009W, strain mrt4, stronger effect = lower value 0.99 | S. cerevisiae deletion strains, locus YKL068W, stronger effect = lower value 1 | S. cerevisiae deletion strains, locus YKL085W, strain MDH1 (second series), stronger effect = lower value 1.02 | S. cerevisiae deletion strains, locus YKL085W, strain MDH1, stronger effect = lower value 1.02 | S. cerevisiae deletion strains, locus YKL160W, strain elf1, stronger effect = lower value 1.04 | S. cerevisiae deletion strains, locus YKR001C, strain vps1, stronger effect = lower value 1 | S. cerevisiae deletion strains, locus YKR026C, strain gcn3, stronger effect = lower value 1.01 | S. cerevisiae deletion strains, locus YKR091W, strain srl3, stronger effect = lower value 1.02 | S. cerevisiae deletion strains, locus YLL001W, strain dnm1, stronger effect = lower value 1.04 | S. cerevisiae deletion strains, locus YLL026W, stronger effect = lower value 1.01 | S. cerevisiae deletion strains, locus YLL041C, strain sdh2, stronger effect = lower value 1.01 | S. cerevisiae deletion strains, locus YLR027C, strain aat2, stronger effect = lower value 1.02 | S. cerevisiae deletion strains, locus YLR039C, strain RIC1, stronger effect = lower value 1.11 | S. cerevisiae deletion strains, locus YLR058C, strain SHM2, stronger effect = lower value 1.03 | S. cerevisiae deletion strains, locus YLR102C, strain apc9, stronger effect = lower value 1.01 | S. cerevisiae deletion strains, locus YLR113W, strain HOG1, stronger effect = lower value 0.977 | S. cerevisiae deletion strains, locus YLR221C, strain rsa3, stronger effect = lower value 1.02 | S. cerevisiae deletion strains, locus YLR258W, strain gsy2, stronger effect = lower value 1.01 | S. cerevisiae deletion strains, locus YLR262C, strain YPT6 (second series), stronger effect = lower value 1.05 | S. cerevisiae deletion strains, locus YLR262C, strain YPT6, stronger effect = lower value 1.07 | S. cerevisiae deletion strains, locus YLR268W, strain sec22, stronger effect = lower value 1.01 | S. cerevisiae deletion strains, locus YLR320W, strain mms22, stronger effect = lower value 1.03 | S. cerevisiae deletion strains, locus YLR330W, strain CHS5, stronger effect = lower value 1.01 | S. cerevisiae deletion strains, locus YLR342W, strain FKS1 (second series), stronger effect = lower value 0.996 | S. cerevisiae deletion strains, locus YLR342W, strain FKS1, stronger effect = lower value 1.02 | S. cerevisiae deletion strains, locus YLR357W, strain rsc2, stronger effect = lower value 1 | S. cerevisiae deletion strains, locus YLR370C, strain arc18, stronger effect = lower value 1.01 | S. cerevisiae deletion strains, locus YLR371W, strain rom2, stronger effect = lower value 1.01 | S. cerevisiae deletion strains, locus YLR384C, strain iki3, stronger effect = lower value 1.02 | S. cerevisiae deletion strains, locus YLR418C, strain cdc73, stronger effect = lower value 1.02 | S. cerevisiae deletion strains, locus YML016C, strain PPZ1, stronger effect = lower value 1.01 | S. cerevisiae deletion strains, locus YML032C, strain rad52, stronger effect = lower value 1 | S. cerevisiae deletion strains, locus YML120C, strain ndi1, stronger effect = lower value 1.03 | S. cerevisiae deletion strains, locus YML124C, strain tub3, stronger effect = lower value 1.01 | S. cerevisiae deletion strains, locus YMR058W, strain fet3, stronger effect = lower value 1.01 | S. cerevisiae deletion strains, locus YMR078C, strain ctf18, stronger effect = lower value 1.02 | S. cerevisiae deletion strains, locus YMR125W, strain sto1, stronger effect = lower value 1.01 | S. cerevisiae deletion strains, locus YMR129W, stronger effect = lower value 1.01 | S. cerevisiae deletion strains, locus YMR205C, strain PFK2, stronger effect = lower value 1.03 | S. cerevisiae deletion strains, locus YMR223W, strain ubp8, stronger effect = lower value 1.02 | S. cerevisiae deletion strains, locus YMR231W, strain pep5, stronger effect = lower value 1.01 | S. cerevisiae deletion strains, locus YMR263W, strain SAP30, stronger effect = lower value 0.995 | S. cerevisiae deletion strains, locus YMR307W, strain GAS1, stronger effect = lower value 1.02 | S. cerevisiae deletion strains, locus YNL067W, strain RPL9B, stronger effect = lower value 1.01 | S. cerevisiae deletion strains, locus YNL071W, strain lat1, stronger effect = lower value 1.01 | S. cerevisiae deletion strains, locus YNL128W, strain TEP1, stronger effect = lower value 1.02 | S. cerevisiae deletion strains, locus YNL153C, strain GIM3, stronger effect = lower value 1.01 | S. cerevisiae deletion strains, locus YNL175C, strain NOP13, stronger effect = lower value 0.987 | S. cerevisiae deletion strains, locus YNL183C, strain NPR1, stronger effect = lower value 0.969 | S. cerevisiae deletion strains, locus YNL197C, strain WHI3, stronger effect = lower value 0.987 | S. cerevisiae deletion strains, locus YNL209W, strain ssb2, stronger effect = lower value 1.02 | S. cerevisiae deletion strains, locus YNL224C, strain SQS1, stronger effect = lower value 0.997 | S. cerevisiae deletion strains, locus YNL233W, strain BNI4, stronger effect = lower value 1.02 | S. cerevisiae deletion strains, locus YNL248C, strain rpa49, stronger effect = lower value 1 | S. cerevisiae deletion strains, locus YNL250W, strain rad50, stronger effect = lower value 1.05 | S. cerevisiae deletion strains, locus YNL271C, strain bni1, stronger effect = lower value 1.01 | S. cerevisiae deletion strains, locus YNL298W, strain CLA4, stronger effect = lower value 1.01 | S. cerevisiae deletion strains, locus YNL307C, strain MCK1, stronger effect = lower value 1.02 | S. cerevisiae deletion strains, locus YNL322C, strain KRE1 (second series), stronger effect = lower value 1.02 | S. cerevisiae deletion strains, locus YNL322C, strain KRE1, stronger effect = lower value 1 and 1.01 | S. cerevisiae deletion strains, locus YNR049C, strain mso1, stronger effect = lower value 1.02 | S. cerevisiae deletion strains, locus YNR052C, strain pop2, stronger effect = lower value 1.02 | S. cerevisiae deletion strains, locus YOL006C, strain TOP1, stronger effect = lower value 1.04 | S. cerevisiae deletion strains, locus YOL012C, strain htz1 0.763 | S. cerevisiae deletion strains, locus YOL147C, strain pex11, stronger effect = lower value 1 | S. cerevisiae deletion strains, locus YOR001W, strain rrp6, stronger effect = lower value 1 | S. cerevisiae deletion strains, locus YOR061W, strain CKA2, stronger effect = lower value 1.01 | S. cerevisiae deletion strains, locus YOR069W, strain VPS5, stronger effect = lower value 1.01 | S. cerevisiae deletion strains, locus YOR070C, strain gyp1, stronger effect = lower value 1.02 | S. cerevisiae deletion strains, locus YOR080W, strain dia2, stronger effect = lower value 1.02 | S. cerevisiae deletion strains, locus YOR083W, strain WHI5 (second series), stronger effect = lower value 0.998 | S. cerevisiae deletion strains, locus YOR083W, strain WHI5, stronger effect = lower value 1.04 | S. cerevisiae deletion strains, locus YOR106W, strain vam3, stronger effect = lower value 1.02 | S. cerevisiae deletion strains, locus YOR136W, strain idh2, stronger effect = lower value 1 | S. cerevisiae deletion strains, locus YOR144C, strain elg1, stronger effect = lower value 1.01 | S. cerevisiae deletion strains, locus YOR184W, strain ser1, stronger effect = lower value 1.04 | S. cerevisiae deletion strains, locus YOR231W, strain MKK1, stronger effect = lower value 1 | S. cerevisiae deletion strains, locus YOR265W, strain rbl2, stronger effect = lower value 1.01 | S. cerevisiae deletion strains, locus YOR270C, strain vph1, stronger effect = lower value 1.04 | S. cerevisiae deletion strains, locus YOR290C, strain snf2, stronger effect = lower value 0.958 | S. cerevisiae deletion strains, locus YOR316C, strain cot1, stronger effect = lower value 1.02 | S. cerevisiae deletion strains, locus YPL051W, strain arl3, stronger effect = lower value 1.01 | S. cerevisiae deletion strains, locus YPL055C, strain LGE1, stronger effect = lower value 1.02 | S. cerevisiae deletion strains, locus YPL078C, strain atp4, stronger effect = lower value 1.02 | S. cerevisiae deletion strains, locus YPL106C, strain sse1, stronger effect = lower value 1.02 | S. cerevisiae deletion strains, locus YPL240C, strain hsp82, stronger effect = lower value 1 | S. cerevisiae deletion strains, locus YPL256C, strain CLN2, stronger effect = lower value 1.05 | S. cerevisiae deletion strains, locus YPR119W, strain clb2, stronger effect = lower value 1.02 | S. cerevisiae deletion strains, locus YPR141C, strain kar3, stronger effect = lower value 1.02 | S. cerevisiae deletion strains, locus YPR163C, strain tif3, stronger effect = lower value 1.02 | S. cerevisiae deletion strains, locus YPR167C, strain met16, stronger effect = lower value 1.02 | S. cerevisiae deletion strains, strain wtn01, stronger effect = lower value 0.996 | S. cerevisiae strains, strain wild type, stronger effect = lower value 1.01
